# Data as given in the supplement of paper PMC4022240.
# ± gives the standard deviation.
# T1: HaloTag-ATRX ADD domain (163-292)
# T1 chain: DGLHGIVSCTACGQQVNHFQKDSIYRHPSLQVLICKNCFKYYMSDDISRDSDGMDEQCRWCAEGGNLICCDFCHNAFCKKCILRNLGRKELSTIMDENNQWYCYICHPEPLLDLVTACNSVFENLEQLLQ
# What was measured:
# Test in all cases: peptide microarray binding signal (635 nm), min-max normalized on array (fraction of array maximum); higher = stronger binding
# Details in all cases: peptide region: H2B 17-29
# [1] = molecular target: T1, HaloTag-ATRX ADD domain (163-292)
# Experimental: (§1)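 Histone 13-mer peptides were synthesized as cellulose conjugates with a C-terminal 20-atom PEG linker and printed in triplicate on nitrocellulose. The sequence given is the unmodified backbone; PTMs (Kme1/2/3, Kac, Sph/Tph, Rme/Rme2a/Rme2s, Rcit) are listed in the label and the 'peptide modifications' condition. Slides were probed at 4 °C for 1 h with biotin-labelled (HQ)5-HaloTag reader fusions (ATRX-ADD, ING2-PHD) then streptavidin-Alexa647, or with rabbit histone antibodies then anti-rabbit Alexa647. The mean 635 nm signal of the triplicate spots was scaled 0-1 between the lowest and highest values on each array.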
# [2] = molecular target: HaloTag-ING2 PHD (mouse Ing2 200-280)
# Experimental: as §1
# [3] = molecular target: anti-H3K4me3 antibody ab8580
# Experimental: as §1
# [4] = molecular target: anti-H3K9me3 antibody ab8898
# Experimental: as §1
# [5] = binder concentration: 1:2,000 dilution
# [6] = binder concentration: 1:10,000 dilution
# [7] = peptide modifications: H2BK20ac H2BK23ac H2BK24ac H2BK27ac H2BK28ac, binder concentration: 1:2,000 dilution
# [8] = peptide modifications: H2BK20ac H2BK23ac H2BK24ac H2BK27ac H2BK28ac, binder concentration: 1:10,000 dilution
# [9] = peptide modifications: H2BK20ac H2BK23ac H2BK24ac H2BK27ac, binder concentration: 1:2,000 dilution
# [10] = peptide modifications: H2BK20ac H2BK23ac H2BK24ac H2BK27ac, binder concentration: 1:10,000 dilution
# [11] = peptide modifications: H2BK20ac H2BK23ac H2BK24ac, binder concentration: 1:2,000 dilution
# [12] = peptide modifications: H2BK20ac H2BK23ac H2BK24ac, binder concentration: 1:10,000 dilution
# [13] = peptide modifications: H2BK20ac H2BK23ac H2BK27ac H2BK28ac, binder concentration: 1:2,000 dilution
# [14] = peptide modifications: H2BK20ac H2BK23ac H2BK27ac H2BK28ac, binder concentration: 1:10,000 dilution
# [15] = peptide modifications: H2BK20ac H2BK23ac H2BK27ac, binder concentration: 1:2,000 dilution
# [16] = peptide modifications: H2BK20ac H2BK23ac H2BK27ac, binder concentration: 1:10,000 dilution
# [17] = peptide modifications: H2BK20ac H2BK23ac H2BK28ac, binder concentration: 1:2,000 dilution
# [18] = peptide modifications: H2BK20ac H2BK23ac H2BK28ac, binder concentration: 1:10,000 dilution
# [19] = peptide modifications: H2BK20ac H2BK23ac, binder concentration: 50 nM
# [20] = peptide modifications: H2BK20ac H2BK23ac, binder concentration: 500 nM
# [21] = peptide modifications: H2BK20ac H2BK23ac, binder concentration: 10 nM
# [22] = peptide modifications: H2BK20ac H2BK23ac, binder concentration: 100 nM
# [23] = peptide modifications: H2BK20ac H2BK23ac, binder concentration: 1:2,000 dilution
# [24] = peptide modifications: H2BK20ac H2BK23ac, binder concentration: 1:10,000 dilution
# [25] = peptide modifications: H2BK20ac H2BK24ac H2BK27ac H2BK28ac, binder concentration: 1:2,000 dilution
# [26] = peptide modifications: H2BK20ac H2BK24ac H2BK27ac H2BK28ac, binder concentration: 1:10,000 dilution
binder,measurement,setting,value
AVTKAQKKDGKKR [H2B 17-29 A V T K A Q K K D G K K R],peptide microarray binding signal,[1]; binder concentration: 50 nM,0.00972 ± 0.00026
same,peptide microarray binding signal,[1]; binder concentration: 500 nM,0.0111 ± 0.00017
same,peptide microarray binding signal,[2]; binder concentration: 10 nM,0.0152 ± 0.0002
same,peptide microarray binding signal,[2]; binder concentration: 100 nM,0.00666 ± 0.00025
same,peptide microarray binding signal,[3]; [5],0.0021 ± 7.2e-05
same,peptide microarray binding signal,[3]; [6],0.00428 ± 3.3e-05
same,peptide microarray binding signal,[4]; [5],0.00118 ± 1.6e-05
same,peptide microarray binding signal,[4]; [6],0.00421 ± 8.6e-05
AVTKAQKKDGKKR [H2B 17-29 A V T Kac A Q Kac Kac D G Kac Kac R],peptide microarray binding signal,"[1]; peptide modifications: H2BK20ac H2BK23ac H2BK24ac H2BK27ac H2BK28ac, binder concentration: 50 nM",0.00442 ± 0.00034
same,peptide microarray binding signal,"[1]; peptide modifications: H2BK20ac H2BK23ac H2BK24ac H2BK27ac H2BK28ac, binder concentration: 500 nM",0.01 ± 0.0008
same,peptide microarray binding signal,"[2]; peptide modifications: H2BK20ac H2BK23ac H2BK24ac H2BK27ac H2BK28ac, binder concentration: 10 nM",0.00871 ± 0.00071
same,peptide microarray binding signal,"[2]; peptide modifications: H2BK20ac H2BK23ac H2BK24ac H2BK27ac H2BK28ac, binder concentration: 100 nM",0.0154 ± 0.0025
same,peptide microarray binding signal,[3]; [7],0.00208 ± 0.00036
same,peptide microarray binding signal,[3]; [8],0.00257 ± 0.0004
same,peptide microarray binding signal,[4]; [7],0.000936 ± 3.8e-05
same,peptide microarray binding signal,[4]; [8],0.00236 ± 0.00011
AVTKAQKKDGKKR [H2B 17-29 A V T Kac A Q Kac Kac D G Kac K R],peptide microarray binding signal,"[1]; peptide modifications: H2BK20ac H2BK23ac H2BK24ac H2BK27ac, binder concentration: 50 nM",0.00357 ± 0.00035
same,peptide microarray binding signal,"[1]; peptide modifications: H2BK20ac H2BK23ac H2BK24ac H2BK27ac, binder concentration: 500 nM",0.00643 ± 0.00011
same,peptide microarray binding signal,"[2]; peptide modifications: H2BK20ac H2BK23ac H2BK24ac H2BK27ac, binder concentration: 10 nM",0.00579 ± 0.00026
same,peptide microarray binding signal,"[2]; peptide modifications: H2BK20ac H2BK23ac H2BK24ac H2BK27ac, binder concentration: 100 nM",0.00702 ± 0.00069
same,peptide microarray binding signal,[3]; [9],0.00136 ± 0.0002
same,peptide microarray binding signal,[3]; [10],0.00131 ± 2.6e-05
same,peptide microarray binding signal,[4]; [9],0.000982 ± 0.00011
same,peptide microarray binding signal,[4]; [10],0.0011 ± 2.2e-05
AVTKAQKKDGKKR [H2B 17-29 A V T Kac A Q Kac Kac D G K K R],peptide microarray binding signal,"[1]; peptide modifications: H2BK20ac H2BK23ac H2BK24ac, binder concentration: 50 nM",0.00661 ± 0.00032
same,peptide microarray binding signal,"[1]; peptide modifications: H2BK20ac H2BK23ac H2BK24ac, binder concentration: 500 nM",0.0168 ± 0.0019
same,peptide microarray binding signal,"[2]; peptide modifications: H2BK20ac H2BK23ac H2BK24ac, binder concentration: 10 nM",0.0274 ± 0.0038
same,peptide microarray binding signal,"[2]; peptide modifications: H2BK20ac H2BK23ac H2BK24ac, binder concentration: 100 nM",0.0204 ± 0.0078
same,peptide microarray binding signal,[3]; [11],0.00636 ± 0.0011
same,peptide microarray binding signal,[3]; [12],0.0024 ± 0.00011
same,peptide microarray binding signal,[4]; [11],0.00204 ± 0.00015
same,peptide microarray binding signal,[4]; [12],0.00208 ± 8.4e-05
AVTKAQKKDGKKR [H2B 17-29 A V T Kac A Q Kac K D G Kac Kac R],peptide microarray binding signal,"[1]; peptide modifications: H2BK20ac H2BK23ac H2BK27ac H2BK28ac, binder concentration: 50 nM",0.00414 ± 0.00019
same,peptide microarray binding signal,"[1]; peptide modifications: H2BK20ac H2BK23ac H2BK27ac H2BK28ac, binder concentration: 500 nM",0.00762 ± 0.00011
same,peptide microarray binding signal,"[2]; peptide modifications: H2BK20ac H2BK23ac H2BK27ac H2BK28ac, binder concentration: 10 nM",0.00913 ± 0.00015
same,peptide microarray binding signal,"[2]; peptide modifications: H2BK20ac H2BK23ac H2BK27ac H2BK28ac, binder concentration: 100 nM",0.0159 ± 0.00082
same,peptide microarray binding signal,[3]; [13],0.00168 ± 6.8e-05
same,peptide microarray binding signal,[3]; [14],0.0024 ± 4.3e-05
same,peptide microarray binding signal,[4]; [13],0.000861 ± 5.4e-05
same,peptide microarray binding signal,[4]; [14],0.000923 ± 9.6e-06
AVTKAQKKDGKKR [H2B 17-29 A V T Kac A Q Kac K D G Kac K R],peptide microarray binding signal,"[1]; peptide modifications: H2BK20ac H2BK23ac H2BK27ac, binder concentration: 50 nM",0.00646 ± 0.00075
same,peptide microarray binding signal,"[1]; peptide modifications: H2BK20ac H2BK23ac H2BK27ac, binder concentration: 500 nM",0.00214 ± 0.00028
same,peptide microarray binding signal,"[2]; peptide modifications: H2BK20ac H2BK23ac H2BK27ac, binder concentration: 10 nM",0.00585 ± 0.00024
same,peptide microarray binding signal,"[2]; peptide modifications: H2BK20ac H2BK23ac H2BK27ac, binder concentration: 100 nM",0.000992 ± 4.7e-05
same,peptide microarray binding signal,[3]; [15],0.000189 ± 5.4e-06
same,peptide microarray binding signal,[3]; [16],0.0016 ± 0.00014
same,peptide microarray binding signal,[4]; [15],0.000664 ± 5.2e-05
same,peptide microarray binding signal,[4]; [16],0.001211 ± 1.2e-05
AVTKAQKKDGKKR [H2B 17-29 A V T Kac A Q Kac K D G K Kac R],peptide microarray binding signal,"[1]; peptide modifications: H2BK20ac H2BK23ac H2BK28ac, binder concentration: 50 nM",0.00429 ± 0.00027
same,peptide microarray binding signal,"[1]; peptide modifications: H2BK20ac H2BK23ac H2BK28ac, binder concentration: 500 nM",0.00667 ± 0.00058
same,peptide microarray binding signal,"[2]; peptide modifications: H2BK20ac H2BK23ac H2BK28ac, binder concentration: 10 nM",0.0115 ± 0.00023
same,peptide microarray binding signal,"[2]; peptide modifications: H2BK20ac H2BK23ac H2BK28ac, binder concentration: 100 nM",0.0129 ± 0.0013
same,peptide microarray binding signal,[3]; [17],0.00221 ± 0.00083
same,peptide microarray binding signal,[3]; [18],0.00097 ± 9.9e-06
same,peptide microarray binding signal,[4]; [17],0.000634 ± 2e-05
same,peptide microarray binding signal,[4]; [18],0.00104 ± 4.3e-05
AVTKAQKKDGKKR [H2B 17-29 A V T Kac A Q Kac K D G K K R],peptide microarray binding signal,[1]; [19],0.00492 ± 0.00049
same,peptide microarray binding signal,[1]; [20],0.002 ± 0.0004
same,peptide microarray binding signal,[2]; [21],0.00477 ± 0.00013
same,peptide microarray binding signal,[2]; [22],0.00333 ± 0.00048
same,peptide microarray binding signal,[3]; [23],0.000321 ± 3.2e-05
same,peptide microarray binding signal,[3]; [24],0.00097 ± 7e-05
same,peptide microarray binding signal,[4]; [23],0.000408 ± 6.9e-06
same,peptide microarray binding signal,[4]; [24],0.000634 ± 1.2e-05
AVTKAQKKDGKKR [H2B 17-29 A V T Kac A Q K Kac D G K K R],peptide microarray binding signal,[1]; [19],0.00342 ± 3.7e-05
same,peptide microarray binding signal,[1]; [20],0.00562 ± 0.00013
same,peptide microarray binding signal,[2]; [21],0.00651 ± 0.00014
same,peptide microarray binding signal,[2]; [22],0.00468 ± 0.0004
same,peptide microarray binding signal,[3]; [23],0.00213 ± 0.0003
same,peptide microarray binding signal,[3]; [24],0.000685 ± 1.5e-05
same,peptide microarray binding signal,[4]; [23],0.000544 ± 1.7e-05
same,peptide microarray binding signal,[4]; [24],0.000865 ± 9e-06
AVTKAQKKDGKKR [H2B 17-29 A V T Kac A Q K Kac D G Kac Kac R],peptide microarray binding signal,"[1]; peptide modifications: H2BK20ac H2BK24ac H2BK27ac H2BK28ac, binder concentration: 50 nM",0.00276 ± 5.2e-05
same,peptide microarray binding signal,"[1]; peptide modifications: H2BK20ac H2BK24ac H2BK27ac H2BK28ac, binder concentration: 500 nM",0.00419 ± 0.00026
same,peptide microarray binding signal,"[2]; peptide modifications: H2BK20ac H2BK24ac H2BK27ac H2BK28ac, binder concentration: 10 nM",0.00436 ± 0.00021
same,peptide microarray binding signal,"[2]; peptide modifications: H2BK20ac H2BK24ac H2BK27ac H2BK28ac, binder concentration: 100 nM",0.00489 ± 0.00035
same,peptide microarray binding signal,[3]; [25],0.000472 ± 1.7e-05
same,peptide microarray binding signal,[3]; [26],0.000856 ± 8.9e-06
same,peptide microarray binding signal,[4]; [25],0.000468 ± 1.8e-05
same,peptide microarray binding signal,[4]; [26],0.000692 ± 7.3e-06
